According to PubChem BioAssay (NCI):
This is part of a sample that, as a whole, favours compounds with a hit. Of some 83,000 tested, about 20% had one in any assay.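 Method: cells in 96-well plates; compound added at one concentration; 48 h incubation; percent growth measured; values under 10 scored active.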 Activity calls are given as the source filed them.

What was measured:
Assay in all cases: NCI-60 one-dose screen, 48 h (100 = growth as untreated, 0 = no growth, -100 = all killed)
Conditions in all cases: 10 µM unless noted
SK-MEL-2 melanoma = test system: SK-MEL-2 melanoma
EKVX NSCLC = test system: EKVX NSCLC
SN12C renal = test system: SN12C renal
UO-31 renal = test system: UO-31 renal
TK-10 renal = test system: TK-10 renal
ACHN renal = test system: ACHN renal
CAKI-1 renal = test system: CAKI-1 renal
A498 renal = test system: A498 renal
CCRF-CEM leukemia = test system: CCRF-CEM leukemia
MOLT-4 leukemia = test system: MOLT-4 leukemia
SR leukemia = test system: SR leukemia
RPMI-8226 leukemia = test system: RPMI-8226 leukemia
OVCAR-8 ovarian = test system: OVCAR-8 ovarian
OVCAR-5 ovarian = test system: OVCAR-5 ovarian
OVCAR-4 ovarian = test system: OVCAR-4 ovarian
SK-OV-3 ovarian = test system: SK-OV-3 ovarian
IGROV1 ovarian = test system: IGROV1 ovarian
OVCAR-3 ovarian = test system: OVCAR-3 ovarian
HS 578T breast = test system: HS 578T breast
NCI/ADR-RES ovarian = test system: NCI/ADR-RES ovarian

Measured: growth

CC/C(=C(/c1ccc(Cl)cc1)c1ccc(OCCN2CCCC2)cc1)c1ccccc1
active: SR leukemia -10.5% | RPMI-8226 leukemia 7.58%
inactive: SK-MEL-2 melanoma 88% | EKVX NSCLC 59.3% | SN12C renal 69.3% | UO-31 renal 66.2% | TK-10 renal 93.5% | ACHN renal 87.9% | CAKI-1 renal 61.6% | A498 renal 79.7% | CCRF-CEM leukemia 36.9% | MOLT-4 leukemia 42.8% | OVCAR-8 ovarian 69.7% | OVCAR-5 ovarian 82.4% | OVCAR-4 ovarian 72.2% | SK-OV-3 ovarian 104% | IGROV1 ovarian 76.6% | OVCAR-3 ovarian 70.2% | HS 578T breast 71.3% | NCI/ADR-RES ovarian 80.1%

CCNCCNc1c(C)c(-c2ccc(C(F)(F)F)cc2)c(C#N)c2nc3ccccc3n12
inactive: SK-MEL-2 melanoma 102% | EKVX NSCLC 92.4% | SN12C renal 67.2% | UO-31 renal 79.1% | TK-10 renal 109% | ACHN renal 82.5% | CAKI-1 renal 92.3% | A498 renal 69.6% | CCRF-CEM leukemia 86.9% | MOLT-4 leukemia 90.9% | RPMI-8226 leukemia 86.4% | OVCAR-8 ovarian 95.3% | OVCAR-5 ovarian 104% | OVCAR-4 ovarian 88.2% | SK-OV-3 ovarian 111% | IGROV1 ovarian 78.9% | OVCAR-3 ovarian 96.4% | HS 578T breast 90.8% | NCI/ADR-RES ovarian 101%
active: SR leukemia -0.902%

CCN1C(=O)N(CC)C2C1NN=c1s/c(=C\c3ccc([N+](=O)[O-])cc3)c(=O)n12 (stereo not given)
inactive: SK-MEL-2 melanoma 70.4% | EKVX NSCLC 52.3% | SN12C renal 29.6% | UO-31 renal 37.5% | TK-10 renal 69.1% | ACHN renal 41.9% | CAKI-1 renal 37.1% | A498 renal 18.6% | CCRF-CEM leukemia 11.2% | MOLT-4 leukemia 15.8% | SR leukemia 19.9% | RPMI-8226 leukemia 24.3% | OVCAR-8 ovarian 15.3% | OVCAR-5 ovarian 35% | OVCAR-4 ovarian 47.7% | SK-OV-3 ovarian 42.8% | IGROV1 ovarian 22.6% | HS 578T breast 17.1%
active: OVCAR-3 ovarian 7.68% | NCI/ADR-RES ovarian 9.89%

COC(=O)c1cc(-c2ccc(OC)c(OC)c2)[nH]c1N/N=C/c1c(Cl)cccc1Cl
inactive: SK-MEL-2 melanoma 53.6% | EKVX NSCLC 39.9% | SN12C renal 59.1% | UO-31 renal 52.4% | TK-10 renal 57.2% | ACHN renal 54.4% | A498 renal 27.6% | CCRF-CEM leukemia 19.7% | MOLT-4 leukemia 39.4% | SR leukemia 12.1% | RPMI-8226 leukemia 24.1% | OVCAR-8 ovarian 41.1% | OVCAR-5 ovarian 49.4% | OVCAR-4 ovarian 69.3% | SK-OV-3 ovarian 42.2% | IGROV1 ovarian 42.4% | HS 578T breast 14.3% | NCI/ADR-RES ovarian 26.8%
active: CAKI-1 renal 6.72% | OVCAR-3 ovarian -19.2%

CN1C(=O)N(C)C2C1NN=c1s/c(=C\c3ccccc3F)c(=O)n12 (stereo not given)
active: A498 renal 1.45% | OVCAR-3 ovarian -3.72% | HS 578T breast 7.57% | NCI/ADR-RES ovarian -13.1%
inactive: SK-MEL-2 melanoma 42.5% | EKVX NSCLC 48.3% | SN12C renal 26% | UO-31 renal 42.6% | TK-10 renal 63.1% | ACHN renal 36.8% | CAKI-1 renal 31.4% | CCRF-CEM leukemia 11% | MOLT-4 leukemia 15.8% | SR leukemia 18.2% | RPMI-8226 leukemia 20.7% | OVCAR-8 ovarian 10.1% | OVCAR-5 ovarian 25.6% | OVCAR-4 ovarian 49% | SK-OV-3 ovarian 33.8% | IGROV1 ovarian 20.8%

CC(C)CCc1nc2ccc(NCc3ccc(OCCN4CCC(C)CC4)cc3)cc2[nH]1
inactive: SK-MEL-2 melanoma 110% | EKVX NSCLC 78.5% | SN12C renal 69.9% | UO-31 renal 57.4% | TK-10 renal 111% | ACHN renal 97.3% | CAKI-1 renal 64.8% | A498 renal 79.3% | CCRF-CEM leukemia 67.3% | MOLT-4 leukemia 62.3% | SR leukemia 14.2% | RPMI-8226 leukemia 68.6% | OVCAR-8 ovarian 96.6% | OVCAR-5 ovarian 95% | OVCAR-4 ovarian 80.6% | SK-OV-3 ovarian 102% | IGROV1 ovarian 79.3% | OVCAR-3 ovarian 71.9% | HS 578T breast 84.3% | NCI/ADR-RES ovarian 97%

CN1CCN(Cc2ccc(NC(=O)c3cc(C#Cc4cnc(N)c5ncccc45)n(C)n3)cc2C(F)(F)F)CC1
inactive: SK-MEL-2 melanoma 101% | EKVX NSCLC 105% | SN12C renal 76.8% | UO-31 renal 64% | TK-10 renal 147% | ACHN renal 47.2% | CAKI-1 renal 105% | A498 renal 83.2% | MOLT-4 leukemia 80.9% | RPMI-8226 leukemia 69.2% | OVCAR-8 ovarian 69.4% | OVCAR-5 ovarian 140% | OVCAR-4 ovarian 114% | SK-OV-3 ovarian 111% | IGROV1 ovarian 113% | OVCAR-3 ovarian 119% | HS 578T breast 25% | NCI/ADR-RES ovarian 96%
active: CCRF-CEM leukemia 4.79% | SR leukemia 2.23%

COCCNC(=O)Cc1cc(-c2ccc(Cl)cc2)n(-c2ccccc2)c1C
inactive: SK-MEL-2 melanoma 90.7% | EKVX NSCLC 85.4% | SN12C renal 87.6% | UO-31 renal 71.1% | TK-10 renal 95.3% | ACHN renal 92.5% | CAKI-1 renal 73.5% | A498 renal 89.9% | CCRF-CEM leukemia 88.1% | MOLT-4 leukemia 90% | SR leukemia 61.9% | RPMI-8226 leukemia 63% | OVCAR-8 ovarian 85.8% | OVCAR-5 ovarian 90% | OVCAR-4 ovarian 67.1% | SK-OV-3 ovarian 95% | IGROV1 ovarian 88.6% | OVCAR-3 ovarian 116% | HS 578T breast 107% | NCI/ADR-RES ovarian 86.1%

O=C(c1ccccc1)[C@@H](c1ccccc1)[C@]1(O)C(=O)Nc2ccccc21
inactive: SK-MEL-2 melanoma 96.9% | EKVX NSCLC 105% | SN12C renal 82.3% | UO-31 renal 76.1% | TK-10 renal 112% | ACHN renal 90.1% | CAKI-1 renal 84.6% | A498 renal 100% | CCRF-CEM leukemia 100% | MOLT-4 leukemia 102% | SR leukemia 102% | RPMI-8226 leukemia 100% | OVCAR-8 ovarian 92.6% | OVCAR-5 ovarian 82.1% | OVCAR-4 ovarian 98.7% | SK-OV-3 ovarian 84% | IGROV1 ovarian 98.4% | OVCAR-3 ovarian 94.2% | HS 578T breast 93.3% | NCI/ADR-RES ovarian 102%

[2H]C([2H])([2H])Oc1ccc(/C=C/C(=O)/C=C(/C=C/c2ccc(OC([2H])([2H])[2H])c(OC([2H])([2H])[2H])c2OC([2H])([2H])[2H])OB(F)F)c(OC([2H])([2H])[2H])c1OC([2H])([2H])[2H]
inactive: SK-MEL-2 melanoma 94.9% | EKVX NSCLC 88.7% | SN12C renal 56.7% | UO-31 renal 38.8% | TK-10 renal 74.2% | ACHN renal 14.4% | CAKI-1 renal 48.6% | A498 renal 107% | MOLT-4 leukemia 23.8% | RPMI-8226 leukemia 18.9% | OVCAR-5 ovarian 91.1% | OVCAR-4 ovarian 65.2% | SK-OV-3 ovarian 103% | IGROV1 ovarian 57.1% | OVCAR-3 ovarian 14.5% | HS 578T breast 60% | NCI/ADR-RES ovarian 54.6%
active: CCRF-CEM leukemia -2.51% | SR leukemia 8.05% | OVCAR-8 ovarian 9.4%

O=C(OCC(O)(CO)C(=O)NC12CC3CC(CC(C3)C1)C2)c1ccc(Cl)cc1 (stereo not given)
inactive: SK-MEL-2 melanoma 86.3% | EKVX NSCLC 103% | SN12C renal 100% | UO-31 renal 82.6% | TK-10 renal 85.3% | ACHN renal 102% | CAKI-1 renal 99% | A498 renal 102% | CCRF-CEM leukemia 87.8% | MOLT-4 leukemia 83.8% | SR leukemia 86% | RPMI-8226 leukemia 105% | OVCAR-8 ovarian 92.2% | OVCAR-5 ovarian 100% | OVCAR-4 ovarian 107% | SK-OV-3 ovarian 99.7% | IGROV1 ovarian 110% | OVCAR-3 ovarian 101% | HS 578T breast 88.5% | NCI/ADR-RES ovarian 98.6%

Cc1cc(C)n(C(=O)CSc2nc3sc4c(c3c(=O)n2-c2ccccc2)CCCCC4)n1
inactive: SK-MEL-2 melanoma 98.3% | EKVX NSCLC 97% | SN12C renal 91.9% | UO-31 renal 90.6% | TK-10 renal 101% | ACHN renal 100% | CAKI-1 renal 95.2% | A498 renal 99.5% | CCRF-CEM leukemia 95.5% | MOLT-4 leukemia 95.2% | SR leukemia 97.8% | RPMI-8226 leukemia 103% | OVCAR-8 ovarian 100% | OVCAR-5 ovarian 105% | OVCAR-4 ovarian 94.2% | SK-OV-3 ovarian 99% | IGROV1 ovarian 107% | OVCAR-3 ovarian 104% | HS 578T breast 96.8% | NCI/ADR-RES ovarian 104%

Cc1ccc(OCCOCCOCCOCCOc2ccc(C)n(O)c2=S)c(=S)n1O
active: UO-31 renal -1.11% | CAKI-1 renal 8.11% | CCRF-CEM leukemia 1.1% | MOLT-4 leukemia 6.72% | SR leukemia 6.36% | OVCAR-8 ovarian 9.37% | SK-OV-3 ovarian 0.0112% | NCI/ADR-RES ovarian 1.43%
inactive: SK-MEL-2 melanoma 12.1% | EKVX NSCLC 17.3% | SN12C renal 13.1% | TK-10 renal 33.3% | ACHN renal 12.7% | A498 renal 29.6% | RPMI-8226 leukemia 13.4% | OVCAR-5 ovarian 39.1% | OVCAR-4 ovarian 24.4% | IGROV1 ovarian 30.9% | OVCAR-3 ovarian 25% | HS 578T breast 44%

O=C1c2cccnc2C(=O)c2c1c(C(=O)OCCCN1CCOCC1)c1ccccn21
active: SK-MEL-2 melanoma -57.5% | SN12C renal -19.3% | UO-31 renal -42.6% | ACHN renal -37.3% | CAKI-1 renal -11.4% | A498 renal -20.2% | CCRF-CEM leukemia -5.87% | MOLT-4 leukemia 0.0972% | SR leukemia -2.21% | RPMI-8226 leukemia -17.2% | OVCAR-8 ovarian -46.2% | OVCAR-5 ovarian -11.2% | OVCAR-4 ovarian -19.1% | SK-OV-3 ovarian -11.6% | IGROV1 ovarian -3.82% | OVCAR-3 ovarian 2.32% | NCI/ADR-RES ovarian -13.7%
inactive: EKVX NSCLC 19.6% | TK-10 renal 21.9% | HS 578T breast 26.9%

C=C(C)[C@@H]1CC[C@]2(COC(=O)c3cccnc3)CC[C@]3(C)[C@H](CC[C@@H]4[C@@]5(C)CCCN(C(=O)c6cccnc6)C(C)(C)[C@@H]5CC[C@]43C)[C@@H]12
inactive: SK-MEL-2 melanoma 65.3% | EKVX NSCLC 49.6% | SN12C renal 38.1% | UO-31 renal 35.9% | TK-10 renal 51.8% | ACHN renal 29.5% | CAKI-1 renal 32.6% | A498 renal 46.7% | CCRF-CEM leukemia 24.9% | MOLT-4 leukemia 23.6% | SR leukemia 11.3% | RPMI-8226 leukemia 14% | OVCAR-8 ovarian 26.9% | OVCAR-5 ovarian 53.9% | OVCAR-4 ovarian 37.6% | SK-OV-3 ovarian 53.1% | IGROV1 ovarian 42.8% | OVCAR-3 ovarian 32.9% | HS 578T breast 59% | NCI/ADR-RES ovarian 42.7%
